Reference: PubChem BioAssay (EPA / NIEHS)
Inconclusive results are not listed. More than one record can exist for a structure, and the calls need not agree. Calls of active or inactive are those of the source. The calls were made as follows, unless noted: active = hit-call score of the fitted dose curve at least 0.9, where 1 is the maximum; inconclusive = response in the unintended direction; inactive = score below 0.9.

Columns and labels:
[1] = Tanguay_ZF_120hpf_TR_legacy: (Legacy) Oregon State University Tanguay Lab 120 Hour Post-fertilization zebrafish Assay for Touch Response (AID 2283667)
How it was run: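 Readout is presence or absence of touch response in 120 hpf zebrafish larvae, assessed by brightfield observation after continuous static exposure at 28C. Final vehicle was 0.64% (vol/vol) DMSO.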

[2] = read-out: Cytochrome P450 (CYP24A1_1), CYP24A1 (gene 1591); assay: LTEA_HepaRG_CYP24A1_1: Life Technologies and Expression Analysis (LTEA) Assay for Cytochrome P450 (CYP24A1_1) using HepaRG (AID 2283671; active = hit-call score of the fitted dose curve at least 0.9, where 1 is the maximum; inactive = score below 0.9); settings: mRNA level, 48 h; actives raise or lower the signal
How it was run: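 Cultures of human HepaRG were treated in duplicate for 48 h (0.5% DMSO vehicle, highest dose 100 uM). CYP24A1 mRNA by qRT-PCR, normalized to ACTB, GAPDH, POLR2A.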

[3] = STM_H9_OrnithineISnorm_perc: Stemina devTOX quickPredict H9 human embryonic stem cell (hESC)-based Assay for Ornithine (ORN) Metabolite Biomarker, Normalized (AID 2283712; active = hit-call score of the fitted dose curve at least 0.9, where 1 is the maximum; inactive = score below 0.9;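 also: ornithine released into spent medium during last day measured by mass spectrometry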)
How it was run: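 UPLC-HRMS readout: endogenous ornithine EIC area / 13C-ORN internal standard, then % of 0.1% DMSO median. H9 hESCs (pluripotent), 72h exposure, re-dosed with fresh media q24h; last 24-h spent media, deproteinized in 40% acetonitrile.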

[4] = STM_H9_CystineISnorm_perc: Stemina devTOX quickPredict H9 human embryonic stem cell (hESC)-based Assay for Cystine (CYSS) Metabolite Biomarker, Normalized (AID 2283713; active = hit-call score of the fitted dose curve at least 0.9, where 1 is the maximum; inactive = score below 0.9)
How it was run: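 UPLC-HRMS read-out: endogenous cystine peak area in spent medium, normalized to isotope-labeled internal standard and to median of 0.1% DMSO controls. Pluripotent H9 cells, 72h exposure, daily medium/compound replenishment; medium from last 24h sampled.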

[5] = STM_H9_OrnCyssISnorm_ratio: Stemina devTOX quickPredict H9 human embryonic stem cell (hESC)-based Assay for Ornithine (ORN):Cystine (CYSS) Ratio (AID 2283714)
How it was run: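 H9 hESC, 72h, q24h re-dose; last-day media → acetonitrile deproteinization → UPLC-HRMS. ORN:CYSS ratio from isotope-normalized EIC areas, vs 0.1% DMSO; MTX references on each plate.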

[6] = Tanguay_ZF_120hpf_ActivityScore_legacy: (Legacy) Oregon State University Tanguay Lab 120 Hour Post-fertilization zebrafish Assay Score for Activity (AID 2283742);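 as to AC50: dechorionated Tropical 5D wild-type zebrafish embryos held singly per well; static exposure from 6 hpf until 120 hpf at 28 °C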
How it was run: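 In this whole-embryo screen, dechorionated zebrafish were exposed from 6 hpf until 120 hpf at 28C under a 0.64% DMSO vehicle. Developmental malformations and death were recorded by brightfield microscopy as binary endpoints.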

[7] = CCTE_Padilla_ZF_144hpf_TERATOSCORE: (Legacy) CCTE's 144 Hour Post-fertilization zebrafish Assay Teratoscore, Padilla Lab (AID 2283679; active = hit-call score of the fitted dose curve at least 0.9, where 1 is the maximum; inactive = score below 0.9;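 as to AC50: zebrafish embryos with chorions exposed by immersion from 6-8 hpf to 5 dpf with daily renewal; teratogenicity score from eye scoring of death hatching and malformations at 144 hpf; higher score means more developmental defects relative to DMSO baseline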)
How it was run: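 Larvae scored by eye at 144 hpf for death, hatching and malformations after a day in clean Hanks'. Before that, daily-renewed exposure at 80 uM (0.4% DMSO, 26C) from roughly 6-8 hpf through 5 dpf, 4 embryos per chemical.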

[8] = CEETOX_H295R_MTT_cell_viability: Viability Assessment in the CeeTox HT-H295R MTT Assay (AID 2283718; active = hit-call score of the fitted dose curve at least 0.9, where 1 is the maximum; inactive = score below 0.9;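 as to AC50: curve fitted both ways so AC50 may mark viability loss or gain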)
How it was run: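 H295R cells prestimulated 48 h with 10 uM forskolin, then exposed 48 h to test chemical (0.1% DMSO final). Viability by MTT (0.5 mg/ml, 4 h, 37 C), absorbance 570/650 nm; percent change versus DMSO, bidirectional fit.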

[9] = ArunA_CellTiter_hNC: Viability Assessment in the ArunA Biomedical's Oris Neural Crest (hNC) Cell Migration Assay (AID 2283752)
Protocol: ArunA_CellTiter_hNC is a cell-based, single-readout assay that uses human H9-derived embryonic neural crest stem cells (hNC). Measurements were taken 72 hours after chemical dosing in a 96-well plate.ArunA_CellTiter_hNC is an assay component measured from the ArunA_CellTiter_hNC assay. It is designed to make measurements of viability, a form of viability reporter, as detected with fluorescence intensity signals by HCS Fluorescent Imaging technology. Data from the assay component ArunA_CellTiter_hNC was analyzed at the endpoint, ArunA_CellTiter_hNC, in the positive analysis fitting direction relative to DMSO as the negative control and baseline of activity. Using a type of viability reporter, loss-of-signal activity can be used to understand viability. To generalize the intended target to other relatable targets, this assay endpoint is annotated to the cell cycle intended target family, where the subfamily is cytotoxicity.
To assess the hNP and hNC migration and cell titer endpoints, 60,000 cells per well were plated onto Matrigel in basal growth medium with LIF and bFGF in a 96-well plate format. Plates were incubated for 16 h at 37C followed by a 72 h exposure to chemical in the test medium. For the migration endpoints, cells were seeded and incubated in presence of 'seeding stoppers' to prevent cell migration and growth into the detection zone. At the beginning of chemical exposure, stoppers were removed, and growth medium was replaced with test medium. In the case of the stopper control wells, stoppers remained in place following replacement of growth medium with test medium. […] Cell viability in the detection zone was quantitated using a Flexstation3 microplate reader (ex494 nm/em 517 nm). Corresponding cell titer endpoints were assessed for the hNP and hNC cells using the Promega CellTiter Aqueous One Solution Cell Proliferation Assay (Cat no. G3581; CellTiter 96). Finally, to gain insight into the mechanisms by which cells migrate into the detection zone, Ki-67 expression was quantified for 10 additional chemicals in the hNP and hNC systems. […]

Compound: CN(C)CCCN1c2ccccc2Sc2ccc(Cl)cc21
- outcome [1]: inactive
- outcome [2]: inactive
- AC50 [3]: 3.51 µM (active)
- AC50 [4]: 0.751 µM (active)
- AC50 [5]: 0.897 µM (active)
- AC50 [6]: 33.7 µM (active)

Compound: CC(C)c1cccc(C(C)C)c1NC(=O)NS(=O)(=O)c1cc(C(C)(C)O)co1
- outcome [1]: inactive
- outcome [7]: inactive
- outcome [6]: inactive

Compound: CCCCC(CC)COP(=O)(OCC(CC)CCCC)OCC(CC)CCCC (stereo not given)
- outcome [1]: inactive
- outcome [3]: inactive
- outcome [4]: inactive
- outcome [5]: inactive
- outcome [6]: inactive

Compound: O=C(Oc1ccccc1)c1cccc(C(=O)Oc2ccccc2)c1
- outcome [1]: inactive
- outcome [3]: inactive
- outcome [4]: inactive
- outcome [8]: inactive
- outcome [6]: inactive

Compound: Cc1ccc(C(C)(C)C)c(O)c1
- outcome [1]: inactive
- outcome [3]: inactive
- outcome [4]: inactive
- AC50 [5]: 15 µM (active)
- outcome [6]: inactive

Compound: Nc1nc(Cl)nc2c1ncn2[C@H]1C[C@H](O)[C@@H](CO)O1
- outcome [1]: inactive
- AC50 [3]: 0.35 µM (active)
- AC50 [4]: 0.348 µM (active)
- AC50 [5]: 0.621 µM (active)
- AC50 [8]: 0.109 µM (active)
- outcome [6]: inactive
- AC50 [9]: 0.354 µM (active)
- outcome [9]: inactive

Compound: NC(=Nc1ccccc1)Nc1ccccc1
- outcome [1]: inactive
- outcome [3]: inactive
- outcome [4]: inactive
- outcome [8]: inactive
- AC50 [6]: 0.00546 µM (active)

Compound: CCC(C)N(C)C(=O)c1cc2ccccc2c(-c2ccccc2Cl)n1 (stereo not given)
- AC50 [1]: 26.8 µM (active)
- outcome [2]: inactive
- outcome [3]: inactive
- outcome [4]: inactive
- outcome [8]: inactive
- outcome [6]: inactive

Compound: O=Cc1ccccc1C=O
- outcome [1]: inactive
- outcome [3]: inactive
- outcome [4]: inactive
- AC50 [6]: 3.08 µM (active)

Compound: O=C(O)CN(CC(=O)O)CC(=O)O
- outcome [1]: inactive
- outcome [3]: inactive
- AC50 [4]: 14.8 µM (active)
- AC50 [5]: 13 µM (active)
- outcome [8]: inactive
- outcome [6]: inactive

Compound: Cc1cn([C@H]2C=C[C@@H](CO)O2)c(=O)[nH]c1=O
- outcome [1]: inactive
- outcome [3]: inactive
- outcome [4]: inactive
- outcome [5]: inactive
- outcome [6]: inactive

Compound: Cc1cc(Cc2ccc(N)c(C)c2)ccc1N
- outcome [1]: inactive
- AC50 [7]: 88.5 µM (active)
- outcome [3]: inactive
- outcome [4]: inactive
- outcome [5]: inactive
- outcome [8]: inactive
- outcome [6]: inactive

Compound: CC(=O)S[C@H](C(=O)N[C@H]1Cc2ccccc2[C@H]2CCC[C@@H](C(=O)O)N2C1=O)C(C)C
- outcome [1]: inactive
- outcome [3]: inactive
- outcome [4]: inactive
- outcome [6]: inactive

Compound: O=C1NC(=O)C(c2ccccc2)(c2ccccc2)N1
- outcome [1]: inactive
- outcome [3]: inactive
- outcome [4]: inactive
- outcome [5]: inactive
- outcome [6]: inactive

Compound: CC(COCC(C)OC(=O)c1ccccc1)OC(=O)c1ccccc1 (stereo not given)
- outcome [1]: inactive
- outcome [3]: inactive
- outcome [4]: inactive
- outcome [8]: inactive
- outcome [6]: inactive

Compound: CCCCCCCCCCCCCCOS(=O)(=O)O
- AC50 [1]: 32.6 µM (active)
- AC50 [7]: 15.3 µM (active)
- AC50 [6]: 32.8 µM (active)

Compound: CCCCCCC(CCCCCCCCCCC(=O)OCC(COC(C)=O)OC(C)=O)OC(C)=O (stereo not given)
- outcome [1]: inactive
- outcome [2]: inactive
- AC50 [7]: 7.74 µM (active)

Compound: CCc1cc(C2=C(C(=O)O)N(c3ccccc3C(F)(F)F)S(=O)(=O)c3ccccc32)cc2c1OCO2
- outcome [1]: inactive
- outcome [7]: inactive
- outcome [3]: inactive
- outcome [4]: inactive
- outcome [5]: inactive
- outcome [6]: inactive

Compound: N[C@@H](Cc1c[nH]c2ccccc12)C(=O)O
- outcome [1]: inactive
- outcome [3]: inactive
- outcome [4]: inactive
- outcome [6]: inactive

Compound: CC(=O)[C@@]1(O)CC[C@H]2[C@@H]3CCC4=CC(=O)CC[C@]4(C)[C@H]3CC[C@@]21C
- outcome [1]: inactive
- AC50 [7]: 36.1 µM (active)
- AC50 [3]: 62 µM (active)
- AC50 [4]: 80 µM (active)
- AC50 [5]: 73.4 µM (active)
- outcome [8]: inactive
- outcome [6]: inactive

Compound: Cc1occc(=O)c1O
- outcome [1]: inactive
- outcome [2]: inactive
- outcome [6]: inactive

Compound: CCCC[C@H]1CN(CC2CCOCC2)C(=O)OC12CCN(C1(C)CCN(C(=O)c3c(C)ncnc3C)CC1)CC2
- outcome [1]: inactive
- outcome [3]: inactive
- outcome [4]: inactive
- outcome [5]: inactive
- outcome [6]: inactive

Compound: CC(C)OC(=O)C(C)(C)Oc1ccc(C(=O)c2ccc(Cl)cc2)cc1
- outcome [1]: inactive
- outcome [3]: inactive
- outcome [4]: inactive
- outcome [6]: inactive

Compound: O=C1OC(c2ccc(O)cc2)(c2ccc(O)cc2)c2ccccc21
- outcome [1]: inactive
- outcome [3]: inactive
- outcome [4]: inactive
- outcome [5]: inactive
- outcome [8]: inactive
- outcome [6]: inactive

Compound: CC(=O)CC(c1ccccc1)c1c(O)c2ccccc2oc1=O (stereo not given)
- outcome [1]: inactive
- AC50 [7]: 39.6 µM (active)
- outcome [3]: inactive
- outcome [4]: inactive
- outcome [6]: inactive

Compound: CCCCC(CC)CO (stereo not given)
- outcome [1]: inactive
- outcome [2]: inactive
- outcome [6]: inactive

Compound: CCCCCCCCCC[N+](C)(C)[O-]
- outcome [1]: inactive
- outcome [2]: inactive
- outcome [3]: inactive
- AC50 [4]: 25 µM (active)
- AC50 [5]: 22.1 µM (active)
- outcome [8]: inactive
- outcome [6]: inactive

Compound: Nc1nc(=S)c2[nH]cnc2[nH]1
- outcome [1]: inactive
- AC50 [3]: 3.06 µM (active)
- AC50 [4]: 2.13 µM (active)
- AC50 [5]: 2.97 µM (active)
- AC50 [8]: 2.52 µM (active)
- outcome [6]: inactive

Compound: O=NO
- outcome [1]: inactive
- outcome [3]: inactive
- outcome [4]: inactive
- outcome [6]: inactive

Compound: CC1=C(C)S(=O)(=O)CCS1(=O)=O
- outcome [1]: inactive
- outcome [8]: inactive
- outcome [6]: inactive

Compound: CCCCCCCC(=O)OC
- outcome [1]: inactive
- outcome [6]: inactive
